Laboratory results published in PubChem BioAssay (NCATS).
Results filed as inconclusive are left out. Where a call stands in place of a potency, no number is given. Calls of active or inactive are those of the source. Unless noted, calls come from the whole dose curve; as a rule, active = well fitted curve in the direction sought with a large enough effect; inconclusive = small, poorly fitted or top-dose-only effect, or another doubt; inactive = no such curve, though single readings can be large; an effect the other way counts as inactive or inconclusive.

Key:
[1] = Cytotoxicity counterscreen for NFkB agonists and antagonists (AID 624476); note: potency is the fitted concentration of half-maximal effect
[2] = qHTS Assay for Identification of Small Molecule Agonists for NFkB Signaling Pathway. (AID 624478)
Procedure, shortened: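 NFkB-bla ME-180 cells carry a beta-lactamase reporter. They received compound plus TNF alpha at 10 pM final (its EC50) for 5 h at 37 C. Reporter activity was read as 460/530 nm emission ratio after 2 h LiveBLAzer substrate loading.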

[3] = qHTS Assay for Identification of Small Molecule Antagonists for NFkB Signaling Pathway. (AID 624479; calls by dose curve;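 note: pathway stimulated with TNF alpha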; note: potency is the fitted concentration of half-maximal effect)
[4] = Cell Proliferation Assay against the TMD8 Cell Line (AID 651645); conditions: TMD8 DLBCL cell line proliferation/viability; at 46.1 µM (top of the series) unless noted;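 note: cells exposed to compound for 48 h before reading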
Procedure, shortened: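 Cell viability of the ABC DLBCL line TMD8 is measured by CellTiter-Glo luminescence following a 48-hour incubation with compound. Percent activity uses DMSO as 100% and 9.2 uM bortezomib (final) as 0%.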

[5] = Cell Proliferation Assay against the HBL1 Cell Line (AID 651646); conditions: HBL1 DLBCL cells; at 46.1 µM (top of the series) unless noted;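 note: cells exposed to compound for 48 h before reading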
Procedure, shortened: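 Luminescent ATP read-out (CellTiter-Glo) after 48 h compound exposure of HBL1 cells at 37 °C; percent activity was scaled between DMSO as 100% and 9.2 uM bortezomib (final) as 0%.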

[6] = Cell Proliferation Assay against the TMD8 Cell Line (Caspase readout at 8 hrs) (AID 651713)
Procedure, shortened: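 TMD8 cells in RPMI plus 5% FBS were treated with compound for 8 h at 37C. Caspase 3/7 activation was read by Caspase-Glo luminescence. Percent activity was scaled from DMSO (0%) to 9.2 uM bortezomib final (100%).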

[7] = target: Tyrosine-protein kinase Yes (Homo sapiens) (UniProt P07947); experiment: qHTS for small molecule inhibitors of Yes1 kinase: Primary Screen (AID 686947); note: nearly all actives have a fitted effect of over 60% in size; note: potency is the fitted concentration of half-maximal effect
Chain of Tyrosine-protein kinase Yes (Homo sapiens) (P07947 whole entry, looked up): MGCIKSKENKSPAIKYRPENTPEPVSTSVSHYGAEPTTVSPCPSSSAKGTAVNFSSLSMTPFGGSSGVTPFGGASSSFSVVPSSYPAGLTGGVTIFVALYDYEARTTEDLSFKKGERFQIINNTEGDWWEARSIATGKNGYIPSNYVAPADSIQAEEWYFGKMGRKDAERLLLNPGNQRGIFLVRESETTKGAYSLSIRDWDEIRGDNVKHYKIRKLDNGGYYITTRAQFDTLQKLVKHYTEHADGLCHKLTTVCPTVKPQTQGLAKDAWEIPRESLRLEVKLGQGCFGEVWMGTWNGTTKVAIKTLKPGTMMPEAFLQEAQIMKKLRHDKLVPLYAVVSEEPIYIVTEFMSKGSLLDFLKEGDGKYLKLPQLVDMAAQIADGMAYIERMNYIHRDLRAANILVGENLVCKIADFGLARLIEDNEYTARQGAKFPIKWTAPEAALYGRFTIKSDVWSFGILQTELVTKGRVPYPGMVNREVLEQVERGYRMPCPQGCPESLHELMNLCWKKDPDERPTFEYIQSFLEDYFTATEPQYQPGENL
Procedure, shortened: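 Yes1 (4 nM) preincubated 20 min with compound, then 60 min room-temperature reaction with 0.1 mM ATP and 0.3 mg/mL poly(E4Y) in pH 7.5 Tris, 10 mM MgCl2. ADP measured by ADP-Glo luminescence, normalised to enzyme/no-enzyme controls.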

[8] = Cell Proliferation Assay against the TMD8 Cell Line (Caspase readout at 16 hrs) (AID 651712)
Procedure, shortened: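 Apoptotic response of TMD8 cells was judged from caspase 3/7 activation following a 16 hour compound incubation at 37 °C. Luminescent signal was converted to percent activity, with DMSO set as 0% and 9.2 uM final bortezomib as 100%.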

| SMILES | Potency [1] | outcome [2] | Potency [3] | viability (% of control) [4] | viability, percent of control [5] | Potency [6] | Potency [7] | Potency [8] |
| --- | --- | --- | --- | --- | --- | --- | --- | --- |
| CN([C@@H](Cc1ccc(OS(=O)(=O)c2cccc3cnccc23)cc1)C(=O)N1CCN(c2ccccc2)CC1)S(=O)(=O)c1cccc2cnccc12 | inactive | inactive | inactive | 72.1% | 106% | inactive | inactive | – |
| CCOC(=O)C1=C[C@@]2(CC)CCCN3CCc4c(n1c1ccccc41)[C@H]32 | inactive | inactive | inactive | 87.1% [at 29.8 µM] | 96.9% [at 29.8 µM] | – | inactive | inactive |
| CCCS(=O)(=O)Nc1ccc(F)c(C(=O)c2c[nH]c3ncc(Cl)cc23)c1F | inactive | inactive | 11.9 µM (active) | 68.5% | 70.6% | inactive | 0.173 µM (active) | – |
| O=C1[C@H](Cc2ccc(O)cc2)N2C(=O)CCN(C(=O)NCc3ccccc3)[C@H]2CN1Cc1cccc2ccccc12 | inactive | inactive | inactive | 27.3% | 32.2% | inactive | – | – |
| CCCS(=O)(=O)Nc1ccc(F)c(C(=O)c2c[nH]c3ncc(-c4ccc(Cl)cc4)cc23)c1F | 20.9 µM (active) | inactive | 16.8 µM (active) | 41.4% | 4.32% | inactive | – | – |
| CS(=O)(=O)c1ccc(C(=O)Nc2ccc(Cl)c(-c3ccccn3)c2)c(Cl)c1 | inactive | inactive | inactive | 93.4% | 99.4% | – | inactive | inactive |
| O=C1CCCC2=C1C(c1[nH]ncc1Cl)N=C(Nc1nc3ccccc3o1)N2 (centres undefined) | inactive | inactive | inactive | 75.7% | 71.6% | – | inactive | inactive |
| C[C@@H]1CN(Cc2ccc(F)cc2)[C@@H](C)CN1C(=O)c1cc2c(C(=O)C(=O)N(C)C)cn(C)c2cc1Cl | inactive | inactive | inactive | 61.8% | 78.3% | inactive | inactive | – |
| C[C@]12CC[C@H](O)CC1=CC[C@@H]1[C@H]2CC[C@]2(C)C(c3cccnc3)=CC[C@H]12 | inactive | inactive | inactive | 29.5% | 52.7% | inactive | inactive | – |
| Cc1ccc2c(c1)C(=O)[C@@]1(O)CCN(c3ccccc3)C1=N2 | inactive | inactive | inactive | 77.6% | 74.4% | inactive | – | – |
| Nc1nccc(-c2ccc3noc(-c4ccc(Cl)cc4)c3c2)n1 | inactive | inactive | 3.75 µM (active) | 81.3% | 109% | inactive | inactive | – |
